Screens deposited in PubChem BioAssay by Broad Institute.
In the library only some 1.7% were active in any assay of this set; here they are far more common.
FGF22 binding-1: FGF22 (human) thermal shift binding. Q9HCT0. recombinant FGF22 thermal shift, SYPRO orange fluorescence; percent of sucrose octasulfate shift, DMSO zero. activity (Tm shift, normalised), % at 9.99 µM. hit rate 1.5% among 340,000;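 active = mean Tm shift, scaled 0 neutral to 100 positive control, at about 1.3% or above, every replicate too, limit read from the data; inconclusive = no clear call, values can overlap the other calls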
Target sequence (Q9HCT0 whole entry, looked up): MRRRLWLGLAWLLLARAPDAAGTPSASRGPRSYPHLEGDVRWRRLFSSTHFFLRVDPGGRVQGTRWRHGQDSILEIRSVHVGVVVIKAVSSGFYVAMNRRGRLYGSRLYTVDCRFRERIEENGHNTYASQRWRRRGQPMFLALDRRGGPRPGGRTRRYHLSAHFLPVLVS
Vif inh: blocks HIV Vif function | inhibition, % at 7.49 µM | hit rate 0.35% among 340,000 | HEK293T cells, Vif self-association by quenched fluorescence, imaging, 24 h; in the data active = inhibition above about 50%, passing the limit was not always enough; inconclusive = no clear call, values can overlap the other calls; inactive = below about 31%
CFTR F508del cor: CFTR F508del correction in bronchial cells; CFBE cells, YFP halide quenching; stimulated with forskolin plus potentiator P3; % fluorescence drop versus neutral controls; activity (quench increase), % at 7.58 µM; hit rate 0.36% among 350,000; AID 720511;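 active = mean added fluorescence quench of at least 8% versus neutral control, with both replicates also reaching 8%; inconclusive = only one of the mean or replicate conditions met; inactive = mean below 8% and not both replicates reaching 8%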;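 note: cells transiently co-express mutant CFTR-F508del with the halide-sensitive YFP; corrector assay measuring rescue of mutant channel to the surface after 24 h compound exposure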
FGF22 binding-2: FGF22 (human) binding in thermal shift; shares compounds with FGF22 binding-1; recombinant FGF22 thermal shift, SYPRO orange fluorescence; thermal shift activity, °C (ΔTm) at 38 µM; hit rate 2% among 1,000; AID 720646;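 active = fitted rise in melting shift crosses a set limit at or below the top valid dose tested; inconclusive = flat fit at mid-level activity, or a poor quality fit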
SYPRO no-protein: counter-screen for FGF22 binders: compound-only thermal shift, no protein. hit rate 2% among 1,000. AID 743019. AC50, µM (doses to about 38 µM). shares compounds with FGF22 binding-1. compound-only SYPRO orange thermal shift counter-screen;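 active = rising signal whose fitted curve reaches the 0.54 level within the top valid dose, showing a melting point, actives reach about 13 µM in these data; inactive = the rest, including activity in the opposite direction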; note: value is where the raw curve crosses a fixed level and not half-maximal
Active calls of the source: *; i = inactive; ? = inconclusive; nt = no result shown; [ ] = another dose, or the depositor's remark.

SMILES	FGF22 binding-1	Vif inh	CFTR F508del cor	FGF22 binding-2	SYPRO no-protein
CCc1ccc(N2CC(C(=O)OCC(=O)Nc3ccc(C(C)=O)cc3)CC2=O)cc1 (configuration not stated)	1.9*	-5	-7	-0.51	i
CCOC(=O)c1c(N)sc(C(=O)Nc2ccccc2F)c1C	0	13	-2	nt	nt
CN(C)CC(=O)Nc1ccc2c(c1)[C@H]1C[C@@H](CC(=O)NCC3CC3)O[C@H](CO)[C@H]1O2	1.3*	nt	-2	-0.018	i
CC1=C2[C@@H](c3ccccc3)OB(O)C[C@@H]2n2c(=O)n(-c3ccccc3)c(=O)n2C1	1.3*	nt	-2	-0.18	i
CC=Cc1ccc2n(c1=O)C[C@H]1[C@H](CO)[C@@H](C(=O)NCc3ccccn3)N(CC3CC3)[C@@H]21 (mixture of isomers)	0	nt	nt	nt	nt
O=C(Cc1cccs1)N/N=C/C=C\c1ccco1	1	2	-4	nt	nt
COC(=O)Nc1nc2ccc(SC(C)C)cc2[nH]1	0	?	4	nt	nt
Cc1ccc(NC(=O)C2CCCN2C(=O)NC2CCCCC2)cc1C (configuration not stated)	0	nt	-2	nt	nt
Cc1ccccc1-n1ncc2c1CC(C)(C)CC2NC(=O)C1CCC1 (configuration not stated)	1.4*	?	-1	0.088	i
COc1ccc(-c2noc(CN(C)CCC3CCCCO3)n2)cc1 (configuration not stated)	1	-19	nt	nt	nt
O=C(C[C@@H]1C[C@@H]2c3cc(NC(=O)NC4CCCCC4)ccc3O[C@@H]2[C@H](CO)O1)NCc1ccccn1	0	nt	1	nt	nt
CC1C=NC(S(=O)(=O)N2CC[C@@H]3[C@H]2c2cc(-c4cccc(F)c4)ccc2N(C)[C@H]3CO)=N1 (some centres not stated)	-1	nt	1	nt	nt
C[C@@H]1CN([C@H](C)CO)C(=O)c2cc(NS(=O)(=O)c3ccc(Cl)cc3)ccc2O[C@@H]1CN(C)S(=O)(=O)c1ccc(F)cc1	-1	nt	-1	nt	nt
CCC(Cc1ccccc1)n1c(=S)[nH]c2ccccc2c1=O (configuration not stated)	1	-4	1	nt	nt
C[C@H](CO)N1C[C@H](C)[C@@H](CN(C)Cc2ccccn2)Oc2ncc(C#CCN(C)C)cc2C1=O	0	nt	3	nt	nt
CN(C[C@@H]1N[C@H](CO)[C@@H]1c1ccc(C2=CCCCC2)cc1)S(C)(=O)=O	nt	nt	-7	nt	nt
O=C(Nc1nccs1)[C@@H]1[C@@H](CO)[C@@H]2Cn3c(cccc3=O)[C@@H]2N1C(=O)C1CCCCC1	0	nt	-1	nt	nt
CC(C)(C)c1ccc(C2CC2C(=O)N/N=C\c2ccc[nH]2)cc1 (configuration not stated)	2.0*	-19	4	-0.039	i
CN1CCN(C(=O)C[C@@H]2C=C[C@@H](NC(=O)c3ccc4c(c3)OCO4)[C@H](CO)O2)CC1	1	nt	2	nt	nt
CS(=O)(=O)N1CC2(C1)[C@@H](c1ccccc1)[C@@H](CO)N2Cc1ccc(F)cc1	1.9*	nt	0	0.087[42 µM]	i
COc1cc(C(=O)NC(=S)Nc2ccccc2[N+](=O)[O-])cc(OC)c1OC	1.8*	7	0	0.13	i
COCc1cn(CC[C@H]2CC[C@H](NC(=O)Nc3ccccc3)[C@@H](CO)O2)nn1	0	nt	1	nt	nt
C[C@@H]1CN([C@@H](C)CO)C(=O)c2cccc(NS(=O)(=O)c3ccc(Cl)cc3)c2O[C@H]1CN(C)C(=O)NC1CCCCC1	0	nt	-2	nt	nt
O=C(COc1ccccc1)NCC(=O)NC1CCCCC1	1.9*	2	0	0.062	i
COc1ccc2c3c([nH]c2c1)[C@H](CO)N(C(C)=O)CC31CN(C(=O)CN2CCOCC2)C1	0	nt	0	nt	nt
SMILES	FGF22 binding-1	Vif inh	CFTR F508del cor	FGF22 binding-2	SYPRO no-protein
CN1C(=O)c2cc(NC(=O)c3cccc(C(F)(F)F)c3)ccc2OC[C@@H]2O[C@@H](CC(=O)O)CC[C@@H]21	0	nt	nt	nt	nt
COc1ccc2c3c([nH]c2c1)[C@@H](CO)N(Cc1ccccc1)CC31CN(S(=O)(=O)c2ccc(C)cc2)C1	0	nt	4	nt	nt
C[C@@H]1CN([C@@H](C)CO)C(=O)Cc2cc(NC(=O)Cc3ccccc3)ccc2O[C@@H]1CN(C)C(=O)NC1CCCCC1	0	nt	2	nt	nt
O=C(Nc1cccc(-c2cnc3ccccc3n2)c1)c1ccncc1	1.3*	1	0	0.065	i
Cc1ccccc1C(=O)N1CCC(C(=O)OCC(=O)Nc2cccc([N+](=O)[O-])c2C)CC1	0	-5	1	nt	nt
CC1CCCCN1C(=O)CCNC(=O)Cn1cnc2ccccc2c1=O (configuration not stated)	0	10	1	nt	nt
CN(C)CC#Cc1ccc([C@@H]2[C@@H](CO)N3C(=O)CN(C(=O)Cc4cccnc4)C[C@H]23)cc1	nt	nt	-4	nt	nt
Cc1ccc(S(=O)(=O)Nc2ccc3c(c2)C(=O)N([C@@H](C)CO)C[C@@H](C)[C@@H](CN(C)C)O3)cc1	1.9*	nt	-1	-0.025	i
Cc1noc(C)c1NC(=O)Nc1ccc2c(c1)C(=O)N([C@H](C)CO)C[C@@H](C)[C@@H](CN(C)S(=O)(=O)c1cccs1)O2	0	nt	-3	nt	nt
CC(C)C#Cc1ccc([C@@H]2[C@H](CO)N3C(=O)CN(C(=O)C4CCCCC4)C[C@@H]23)cc1	1.2*	nt	1	0.34	i
CC(=O)N1CC=C2C(C#N)=C(N)C(C#N)(C#N)C(CCc3ccccc3)C2C1 (configuration not stated)	nt	2	nt	nt	nt
Cc1onc(-c2ccccc2Cl)c1C(=O)N1CCN(C=O)CC1	0	-1	6	nt	nt
COCC(=O)N1[C@H](CO)[C@H](c2ccccc2)C12CN(C(=O)c1ccccc1)C2	1.3*	nt	0	-0.03[42 µM]	i
COc1ccc(N2C(=O)CC(Sc3n[nH]c(-c4cccc(C)c4)n3)C2=O)cc1 (configuration not stated)	0	15	-4	nt	nt
CCCNC(=O)c1onc(CSc2ccncc2)c1C(=O)NCCC	0	-2	0	nt	nt
COc1ccc(CN(C)C[C@H]2OCCCC[C@H](C)Oc3ccc(NS(=O)(=O)c4ccc(F)cc4)cc3C(=O)N([C@H](C)CO)C[C@@H]2C)cc1	0	nt	2	nt	nt
O=C(CCc1ccc(O)cc1)c1c(O)cc(O)cc1O	2.8*	-4	0	0.51	2.9µM*
COc1ccc(S(=O)(=O)Nc2cccc3c2O[C@@H](CN(C)Cc2ccccc2)[C@@H](C)CN([C@@H](C)CO)C3=O)cc1	0	nt	0	nt	nt
O=C(Nc1ccc2c(c1)[C@@H]1C[C@H](CC(=O)N3CCCCC3)O[C@@H](CO)[C@@H]1O2)NC1CCCC1	20*	nt	-2	0.18	i
C[C@@H]1CN([C@H](C)CO)C(=O)c2cc(NS(=O)(=O)c3cn(C)cn3)ccc2O[C@@H]1CN(C)C(=O)Nc1ccc(F)cc1	nt	nt	-6	nt	nt
